# About 2,000 (36%) of roughly 5,500 compounds were called active. Not shown: some 18% with an inconclusive outcome. Some of the results follow. Unmarked numbers belong to inactive results. Cut-off read from the data, not from the text of the source: active = normalized growth mostly below about 0.91 (no sharp cut-off); inconclusive = no clear call, values can overlap the other calls; inactive = mostly above about 0.92.
# Test: chemical genetic growth profiling, strain panel (AID 1159580);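 note: tested at 20 µM; growth read once vehicle control cultures reached saturation at 30 °C; 1 = growth at the plate median or of vehicle wells; lower values mean less growth of the strain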
# Details: growth OD
# [1] = S. cerevisiae deletion strains, locus YAL013W, strain DEP1, hits give low values
# [2] = S. cerevisiae deletion strains, locus YBR229C, strain ROT2, hits give low values
# [3] = S. cerevisiae deletion strains, locus YCL061C, strain MRC1, hits give low values
# [4] = S. cerevisiae deletion strains, locus YDL101C, strain DUN1, hits give low values
# [5] = S. cerevisiae deletion strains, locus YDR150W, strain NUM1, hits give low values
# [6] = S. cerevisiae deletion strains, locus YEL061C, strain CIN8, hits give low values
# [7] = S. cerevisiae deletion strains, locus YGR078C, strain PAC10, hits give low values
# [8] = S. cerevisiae deletion strains, locus YHR030C, strain SLT2, hits give low values
# [9] = S. cerevisiae deletion strains, locus YHR087W, strain rtc3, hits give low values
# [10] = S. cerevisiae deletion strains, locus YJL187C, strain SWE1, hits give low values
# [11] = S. cerevisiae deletion strains, locus YJR043C, strain POL32, hits give low values
# [12] = S. cerevisiae deletion strains, locus YJR075W, strain HOC1, hits give low values
# [13] = S. cerevisiae deletion strains, locus YLR039C, strain RIC1, hits give low values
# [14] = S. cerevisiae deletion strains, locus YLR058C, strain SHM2 (second series), hits give low values
# [15] = S. cerevisiae deletion strains, locus YLR085C, strain ARP6, hits give low values
# [16] = S. cerevisiae deletion strains, locus YLR262C, strain YPT6, hits give low values
# [17] = S. cerevisiae deletion strains, locus YML094W, strain GIM5, hits give low values
# [18] = S. cerevisiae deletion strains, locus YMR219W, strain ESC1, hits give low values
# [19] = S. cerevisiae deletion strains, locus YMR263W, strain SAP30, hits give low values
# [20] = S. cerevisiae deletion strains, locus YMR307W, strain GAS1, hits give low values
# [21] = S. cerevisiae deletion strains, locus YNL153C, strain GIM3, hits give low values
# [22] = S. cerevisiae deletion strains, locus YNL298W, strain CLA4 (second series), hits give low values
# [23] = S. cerevisiae deletion strains, locus YNL322C, strain KRE1, hits give low values
# [24] = S. cerevisiae deletion strains, locus YNR030W, strain Alg12, hits give low values
# [25] = S. cerevisiae deletion strains, locus YOL006C, strain TOP1, hits give low values
# [26] = S. cerevisiae deletion strains, locus YPL055C, strain LGE1, hits give low values
# [27] = S. cerevisiae deletion strains, locus YPR135W, strain CTF4, hits give low values
# [28] = S. cerevisiae strains, strain wild type, hits give low values
# [29] = S. cerevisiae deletion strains, locus YKL190W, strain CNB1, hits give low values
# [30] = S. cerevisiae deletion strains, locus YPL241C, strain CIN2, hits give low values
smiles,measurement,setting,value
Cc1oc(-c2ccccc2)cc1C(=O)N1CCN(c2ccc(C(F)(F)F)cn2)CC1,normalized growth,[1],0.86 (active)
same,normalized growth,[2],0.961
same,normalized growth,[3],0.984
same,normalized growth,[4],1
same,normalized growth,[5],0.858
same,normalized growth,[6],0.947
same,normalized growth,[7],0.963
same,normalized growth,[8],0.433 (active)
same,normalized growth,[9],0.935
same,normalized growth,[10],0.988
same,normalized growth,[11],0.98
same,normalized growth,[12],0.964
same,normalized growth,[13],0.876
same,normalized growth,[14],0.977
same,normalized growth,[15],0.663 (active)
same,normalized growth,[16],0.941
same,normalized growth,[17],0.875
same,normalized growth,[18],0.975
same,normalized growth,[19],0.919
same,normalized growth,[20],0.762
same,normalized growth,[21],0.978
same,normalized growth,[22],0.826 (active)
same,normalized growth,[23],0.984
same,normalized growth,[24],0.823 (active)
same,normalized growth,[25],0.795
same,normalized growth,[26],0.709 (active)
same,normalized growth,[27],0.497 (active)
same,normalized growth,[28],0.957
COc1ccccc1N1CCN(S(=O)(=O)c2ccc(C(F)(F)F)cc2)CC1,normalized growth,[1],1
same,normalized growth,[2],0.99
same,normalized growth,[3],0.985
same,normalized growth,[4],1.01
same,normalized growth,[5],0.989
same,normalized growth,[6],1.02
same,normalized growth,[7],1
same,normalized growth,[8],1.09
same,normalized growth,[9],1.03
same,normalized growth,[10],0.985
same,normalized growth,[11],0.998
same,normalized growth,[12],0.99
same,normalized growth,[29],0.965
same,normalized growth,[13],0.952
same,normalized growth,[14],0.987
same,normalized growth,[15],0.927
same,normalized growth,[16],0.962
same,normalized growth,[17],0.995
same,normalized growth,[18],0.989
same,normalized growth,[19],0.977
same,normalized growth,[20],1.04
same,normalized growth,[21],1
same,normalized growth,[22],1.01
same,normalized growth,[23],0.99
same,normalized growth,[24],1
same,normalized growth,[25],1.03
same,normalized growth,[26],0.988
same,normalized growth,[30],0.888
same,normalized growth,[27],0.983
same,normalized growth,[28],0.976
O=S(=O)(c1ccc(Cl)c(Cl)c1)N1CCN(c2ccc(C(F)(F)F)cn2)CC1,normalized growth,[1],1
same,normalized growth,[2],1.01
same,normalized growth,[3],1.05
same,normalized growth,[4],1.05
same,normalized growth,[5],1.02
same,normalized growth,[6],0.998
same,normalized growth,[7],1.05
same,normalized growth,[8],1.09
same,normalized growth,[9],1.02
same,normalized growth,[10],1.03
same,normalized growth,[11],1.03
same,normalized growth,[12],1.06
same,normalized growth,[29],1.02
same,normalized growth,[13],1
same,normalized growth,[14],1.02
same,normalized growth,[15],1.35 [resistant] (active)
same,normalized growth,[16],1
same,normalized growth,[17],1.04
same,normalized growth,[18],1.01
same,normalized growth,[19],1.04
same,normalized growth,[21],1.04
same,normalized growth,[22],1.04
same,normalized growth,[23],1.01
same,normalized growth,[24],1.04
same,normalized growth,[26],1.07
same,normalized growth,[30],1.11
same,normalized growth,[27],0.99
same,normalized growth,[28],1.01
